# Source: publication PMC7862700, “An all-to-all approach to the identification of sequence-specific readers for epigenetic DNA modifications on cytosine”
# What was measured:
# Test in all cases: DAPPL (digital affinity profiling via proximity ligation, sequencing); 10 mM Tris-HCl pH 7.5, 50 mM NaCl, 1 mM DTT, 4% glycerol, room temperature, 30 min; GST-TFs on glutathione beads, 16-mer random dsDNA library, 0.1% formaldehyde crosslink after washing; high values mean tight binding
# Conditions in all cases: protein: recombinant; tags: N-terminal GST; dsDNA, one strand shown
# [1] = target: T1, FLI1 (Homo sapiens, UniProt Q01543 1-452)
# T1 sequence: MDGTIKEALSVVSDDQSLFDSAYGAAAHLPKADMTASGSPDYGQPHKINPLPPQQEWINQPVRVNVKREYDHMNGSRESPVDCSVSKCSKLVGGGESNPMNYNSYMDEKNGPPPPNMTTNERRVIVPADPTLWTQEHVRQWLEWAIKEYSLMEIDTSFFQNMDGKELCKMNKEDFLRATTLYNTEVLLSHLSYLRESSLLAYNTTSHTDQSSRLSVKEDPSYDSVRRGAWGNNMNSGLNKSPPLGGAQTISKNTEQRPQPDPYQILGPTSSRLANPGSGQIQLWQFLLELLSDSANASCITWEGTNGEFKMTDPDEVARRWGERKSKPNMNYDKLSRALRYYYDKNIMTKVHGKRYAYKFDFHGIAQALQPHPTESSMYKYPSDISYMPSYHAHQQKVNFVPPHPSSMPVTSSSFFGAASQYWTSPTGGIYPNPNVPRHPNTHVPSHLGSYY
# Summary of the method: (§1)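 After expression in yeast as GST fusions, human transcription factors were bound to glutathione beads, DNA-barcoded and mixed with a tag-only sample. The pools were incubated with 200 nmole of a 16-mer random double-stranded DNA library in Tris/NaCl/DTT/glycerol buffer (30 min, room temperature), washed and crosslinked with 0.1% formaldehyde. Proximity ligation with BsaI/T4 ligase ran for 1 h at 37 °C, before PCR amplification and sequencing on an Illumina NextSeq500. Binding signal is a hexamer's read frequency for a factor divided by its frequency for the tag-only sample.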
# [2] = target: T2, ELK1 (Homo sapiens, UniProt P19419 1-428)
# T2 sequence: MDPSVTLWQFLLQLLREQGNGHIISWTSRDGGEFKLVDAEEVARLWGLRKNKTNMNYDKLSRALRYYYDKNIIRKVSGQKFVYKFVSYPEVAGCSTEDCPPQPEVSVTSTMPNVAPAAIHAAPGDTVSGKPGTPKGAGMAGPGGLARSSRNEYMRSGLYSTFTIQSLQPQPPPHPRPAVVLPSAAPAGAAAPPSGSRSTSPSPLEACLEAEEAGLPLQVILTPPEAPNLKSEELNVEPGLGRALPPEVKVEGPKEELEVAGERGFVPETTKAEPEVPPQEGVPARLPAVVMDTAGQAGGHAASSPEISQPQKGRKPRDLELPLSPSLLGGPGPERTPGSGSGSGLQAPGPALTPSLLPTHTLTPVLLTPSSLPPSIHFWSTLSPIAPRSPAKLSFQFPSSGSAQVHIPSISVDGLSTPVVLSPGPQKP
# Summary of the method: as §1
# [3] = target: T3, GABPA (Homo sapiens, UniProt Q06546 1-454)
# T3 sequence: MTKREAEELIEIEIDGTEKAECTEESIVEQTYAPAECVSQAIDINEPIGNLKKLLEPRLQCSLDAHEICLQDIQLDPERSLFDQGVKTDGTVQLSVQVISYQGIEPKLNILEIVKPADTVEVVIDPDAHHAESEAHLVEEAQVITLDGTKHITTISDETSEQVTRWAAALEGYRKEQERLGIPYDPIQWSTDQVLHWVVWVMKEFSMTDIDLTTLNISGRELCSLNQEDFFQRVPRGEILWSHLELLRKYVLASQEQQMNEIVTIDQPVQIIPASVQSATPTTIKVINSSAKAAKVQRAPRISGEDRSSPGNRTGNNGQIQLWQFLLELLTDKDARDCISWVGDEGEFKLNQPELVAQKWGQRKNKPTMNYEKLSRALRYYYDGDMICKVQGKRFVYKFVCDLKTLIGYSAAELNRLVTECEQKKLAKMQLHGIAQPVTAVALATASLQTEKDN
# Summary of the method: as §1
# [4] = target: T4, ERG (Homo sapiens, UniProt P11308 1-479)
# T4 sequence: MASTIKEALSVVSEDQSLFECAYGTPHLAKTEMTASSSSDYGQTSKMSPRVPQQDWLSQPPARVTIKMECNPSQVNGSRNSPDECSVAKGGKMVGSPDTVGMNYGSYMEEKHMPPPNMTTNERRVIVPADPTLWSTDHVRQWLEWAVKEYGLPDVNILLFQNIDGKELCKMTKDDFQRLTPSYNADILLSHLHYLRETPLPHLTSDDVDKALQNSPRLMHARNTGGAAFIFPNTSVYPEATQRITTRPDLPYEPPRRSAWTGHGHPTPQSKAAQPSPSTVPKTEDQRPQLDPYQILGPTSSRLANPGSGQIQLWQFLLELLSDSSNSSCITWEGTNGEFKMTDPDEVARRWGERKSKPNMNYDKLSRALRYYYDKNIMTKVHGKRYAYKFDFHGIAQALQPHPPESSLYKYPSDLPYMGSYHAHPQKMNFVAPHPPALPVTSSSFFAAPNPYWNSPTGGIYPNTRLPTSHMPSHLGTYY
# Summary of the method: as §1
# [5] = target: ELF1 (Homo sapiens, UniProt P32519 1-619)
# Summary of the method: as §1
# [6] = target: T5, EHF (Homo sapiens, UniProt Q9NZC4 1-300)
# T5 sequence: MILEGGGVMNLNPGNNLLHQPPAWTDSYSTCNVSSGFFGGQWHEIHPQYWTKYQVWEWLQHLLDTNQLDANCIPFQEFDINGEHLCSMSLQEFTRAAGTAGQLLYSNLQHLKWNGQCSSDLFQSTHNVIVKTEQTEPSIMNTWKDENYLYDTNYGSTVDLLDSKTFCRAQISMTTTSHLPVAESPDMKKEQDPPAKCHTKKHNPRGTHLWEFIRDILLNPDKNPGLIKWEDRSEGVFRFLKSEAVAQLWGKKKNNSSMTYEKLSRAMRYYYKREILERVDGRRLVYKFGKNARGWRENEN
# Summary of the method: as §1
# [7] = target: SPI1 (Homo sapiens, UniProt P17947 1-270)
# Summary of the method: as §1
# [8] = target: SPIB (Homo sapiens, UniProt Q01892 1-262)
# Summary of the method: as §1
# [9] = target: T6, ELK3 (Homo sapiens, UniProt P41970 1-407)
# T6 sequence: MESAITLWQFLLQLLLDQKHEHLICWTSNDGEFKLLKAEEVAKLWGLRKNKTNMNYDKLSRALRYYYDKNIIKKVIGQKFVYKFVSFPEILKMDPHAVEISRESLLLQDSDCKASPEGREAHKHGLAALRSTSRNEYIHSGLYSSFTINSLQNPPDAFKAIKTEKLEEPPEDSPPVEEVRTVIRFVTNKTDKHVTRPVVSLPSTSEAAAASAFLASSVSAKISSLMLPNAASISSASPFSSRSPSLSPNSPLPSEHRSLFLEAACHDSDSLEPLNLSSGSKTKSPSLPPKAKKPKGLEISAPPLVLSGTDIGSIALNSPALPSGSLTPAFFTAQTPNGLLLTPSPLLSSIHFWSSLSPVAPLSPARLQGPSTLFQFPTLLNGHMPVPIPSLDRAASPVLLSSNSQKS
# Summary of the method: as §1
# Chain of SPIB (Q01892 whole entry): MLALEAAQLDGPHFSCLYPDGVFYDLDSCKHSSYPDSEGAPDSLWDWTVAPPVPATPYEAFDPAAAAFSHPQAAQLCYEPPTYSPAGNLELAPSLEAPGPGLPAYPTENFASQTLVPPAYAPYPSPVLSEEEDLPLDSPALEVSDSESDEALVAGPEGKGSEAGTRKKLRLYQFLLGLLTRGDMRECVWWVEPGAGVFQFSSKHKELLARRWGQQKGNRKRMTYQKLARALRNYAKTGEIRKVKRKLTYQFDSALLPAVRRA
# Chain of ELF1 (P32519 whole entry): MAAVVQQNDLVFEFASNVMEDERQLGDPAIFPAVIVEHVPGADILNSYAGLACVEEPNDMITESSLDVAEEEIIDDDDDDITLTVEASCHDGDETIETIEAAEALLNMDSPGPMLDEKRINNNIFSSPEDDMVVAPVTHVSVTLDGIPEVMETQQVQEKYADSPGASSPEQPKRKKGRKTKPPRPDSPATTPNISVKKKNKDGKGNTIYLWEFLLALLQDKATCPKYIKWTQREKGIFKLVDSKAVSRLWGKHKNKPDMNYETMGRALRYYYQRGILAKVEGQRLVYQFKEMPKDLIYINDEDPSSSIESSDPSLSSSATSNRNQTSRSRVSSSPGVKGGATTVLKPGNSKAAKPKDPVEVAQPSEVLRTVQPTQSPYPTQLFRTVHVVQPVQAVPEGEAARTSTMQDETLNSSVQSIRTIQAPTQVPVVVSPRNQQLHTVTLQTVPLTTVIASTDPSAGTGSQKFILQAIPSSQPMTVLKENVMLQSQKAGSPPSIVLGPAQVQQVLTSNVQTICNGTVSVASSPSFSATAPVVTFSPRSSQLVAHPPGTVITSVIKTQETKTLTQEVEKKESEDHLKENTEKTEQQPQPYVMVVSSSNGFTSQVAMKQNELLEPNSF
sequence,measurement,setting,value
ATTAAC,binding signal,[1],"1.29 fold enrichment (6-mer frequency, TF over GST control)"
same,binding signal,[2],"1.16 fold enrichment (6-mer frequency, TF over GST control)"
same,binding signal,[3],"1.22 fold enrichment (6-mer frequency, TF over GST control)"
same,binding signal,[4],"1.21 fold enrichment (6-mer frequency, TF over GST control)"
same,binding signal,[5],"1.32 fold enrichment (6-mer frequency, TF over GST control)"
same,binding signal,[6],"1.16 fold enrichment (6-mer frequency, TF over GST control)"
same,binding signal,[7],"1.18 fold enrichment (6-mer frequency, TF over GST control)"
same,binding signal,[8],"1.24 fold enrichment (6-mer frequency, TF over GST control)"
same,binding signal,[9],"1.26 fold enrichment (6-mer frequency, TF over GST control)"
